Each structure is given as a SMILES string. The campaign covered roughly 24,000 compounds. About 1,200 (5%) were called active. Roughly 2% stayed inconclusive and do not appear here. Only a sample is shown. Unmarked numbers belong to inactive results. How the calls were made is not given here.

The assay in a line: Mycobacterium tuberculosis H37Rv growth inhibition, putative kinase inhibitor library, confirmatory dose response (AID 2842).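 Further: bacteria incubated one week before Alamar blue readout; 0% = bacteria only wells and 100% = bacteria with high antibiotic.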 To be noted: M. tuberculosis H37Rv growth inhibition; CC50: measured here: Vero cell cytotoxicity; inhibition: active compounds read high.
A word on the inhibition: it is the change of the read-out against control, counted positive when it falls. Turning to `COc1ccc(OC)c(-c2nnc(NC(=O)C(C)Sc3ccccc3)s2)c1` (stereo not given), the inhibition was -0.69%. On to `COc1ccc(Nc2nc(N3CCN(c4cccc(Cl)c4)CC3)nc3nccnc23)cc1`, for which the inhibition was 9.83%. With `CCN(CC)CCCNc1ncnc2sc3c(c12)CC(C)CC3` (stereo not given) the figure was 5.59%; with `COc1cc(C(=O)NC(=S)Nc2cccc3c2C(=O)NC3=O)cc(OC)c1OC`, -8.66%; with `Cn1c(=O)c2c(nc(SCCN3CCOCC3)n2Cc2ccccc2)n(C)c1=O`, 0.8%.

Regarding `COc1ccc(C(=O)c2cn(CC(=O)Nc3ccc(F)cc3)c3ccc(F)cc3c2=O)cc1`, the inhibition is 9.54%. For `CC1(C)Cc2c(sc(NC(=O)/C=C/c3ccccc3)c2C#N)C(C)(C)N1`, the inhibition was -4.69%. With `COc1ccc(CC(=O)NCCc2cc3ccc(C)cc3[nH]c2=O)cc1OC` the figure was 11.1%.

Consider `CC1(C)COc2ccc(NC(=O)Cc3cccs3)cc2NC1=O`, for which the inhibition was 6.11%. Take `CCS(=O)(=O)c1cccc(C(=O)Nc2sc(C)c(C)c2C(=O)NC)c1`: the inhibition was -4.86%. `CCOC(=O)N1CCN(C(=O)COc2cccc3c2CCN(CC)C3=O)CC1`: the inhibition is -2.11%. With `Cn1c(Cn2c(=O)sc3ccccc32)nnc1SCC(=O)Nc1ccc2c(c1)OCO2` the figure was -4.61%. Regarding `CC(C)N1CCc2c(sc(NC(=O)c3ccccc3Oc3ccccc3)c2C(N)=O)C1`, the inhibition was 81.6%.

As for `COC(=O)c1c(NC(=O)c2ccccc2)sc2c1CC(C)(C)NC2(C)C`, the inhibition is 16.8%.

In the case of `Cc1ccc(NC(=O)CSc2nccn(-c3ccc(F)cc3)c2=O)c(C)c1`, the inhibition was -11.8%.

Regarding `CNC(=O)C(=O)c1c[nH]c2ccccc12`, the inhibition is 4.99%. `CC1CCCCN1c1ncnc(N)c1[N+](=O)[O-]` (stereo not given): the inhibition is 1.66%. In the case of `CC1(C)Cc2c(sc(NC(=O)c3cccc(F)c3)c2C#N)C(C)(C)N1`, the inhibition was -10.1%.

For `Cc1nnc(SCc2ccc([N+](=O)[O-])cc2)n(N)c1=O`, the inhibition was 1.18%. Consider `O=C1/C(=C/c2ccc(Br)cc2)Oc2cc(O)ccc21`, for which the inhibition is 8.31%. For the compound `COc1ccc(CNc2nc3c(-c4ccc(Cl)cc4)nnn3c3ccccc23)cc1`, the inhibition is 4.87%. The figure for `O=C(Nc1nc2c(cc3c4c(cccc42)CC3)s1)C(c1ccccc1)c1ccccc1` is 10.3%; for `Cc1cc(OC(=O)C23CC4CC(CC(C4)C2)C3)c([N+](=O)[O-])c(=O)[nH]1` it is 2.01%. The figure for `C=CCn1c(N(C)C)nc2c1c(=O)[nH]c(=O)n2C` is -2.63%; for `CCOc1ccccc1NC(=O)c1oc2ccccc2c1NC(=O)COc1ccccc1` it is 10.5%. Regarding `COc1ccc(Cn2cc(C(=O)c3ccc(Cl)cc3)c(=O)c3cc4c(cc32)OCCO4)cc1`, the inhibition was 14.9%.

Turning to `CCOc1ccc(C(=O)Nc2c3c(nn2C(C)(C)C)CS(=O)C3)cc1` (stereo not given), the inhibition is 6.89%. As for `CCCC(=O)Nc1nnc(-c2cccc(C)c2)s1`, the inhibition is 5.77%. Turning to `COC(=O)c1ccc(NC(=O)CSc2nnc(C)c(=O)n2N)cc1`, the inhibition is 6.15%. In the case of `Cc1ccc(NC(=O)CSc2nnc(CCC(=O)O)c(=O)[nH]2)cc1C`, the inhibition is -8.56%. On to `O=c1cnnc(N/N=C/c2ccc(O)cc2O)[nH]1`, for which the inhibition is 45.3%. The figure for `O=C1C(=O)N(CCCN2CCOCC2)C(c2cccc(F)c2)/C1=C(\O)c1ccncc1` (stereo not given) is -3.95%; for `CCOc1ccc(N2CC(NC(=O)Nc3cccc(C)n3)CC2=O)cc1` (stereo not given) it is 8.06%. As for `O=S(=O)(Nc1cc(Sc2ncn[nH]2)c(O)c2ccccc12)c1ccc(F)cc1`, the inhibition is -6.45%.

In the case of `COc1ccccc1NC(=O)CCCN1C(=O)c2cccc3cccc(c23)C1=O`, the inhibition was 16.8%. On to `COc1ccccc1NC(=O)c1oc2ccccc2c1NC(=O)c1ccc(Cl)c([N+](=O)[O-])c1`, for which the inhibition is 3.99%. With `COc1ccc(OCC(=O)N/N=C/c2ccccc2O)cc1`, the inhibition was -13%. As to `O=C(/C=C/c1cccs1)Nc1nncs1`, the inhibition is -2.33%. As for `COc1cccc2c1OC(c1ccncc1)N1N=C(c3cc(C)ccc3O)CC21` (stereo not given), the inhibition is 0.62%. As to `Cc1ccccc1NC(=O)CSc1nnc(Cn2c(=O)sc3ccccc32)n1C`, the inhibition was -1.23%. For `COc1ccc(-n2c(=O)[nH]c3c(C(N)=O)nc(-c4ccncc4)nc32)cc1`, the inhibition is 1.06%. With `CC(C)c1nnc(SCc2c(Cl)ccc(Cl)c2Cl)n1N` the figure was -13.8%. For `O=C(Nc1ccc2c(c1)OCO2)c1cnc2n(c1=O)CCS2`, the inhibition was 0.45%. For the compound `Cc1nnc(NC(=O)CSc2nc3c(c(=O)n2-c2ccccc2)SCC3)s1`, the inhibition is -2.21%. The figure for `Cc1oc2c(CN3CCN(C)CC3)c(O)ccc2c(=O)c1-c1nc2ccccc2s1` is -15.1%. Take `Cc1ccc(CSc2nc3c([nH]2)c(=O)n(C)c(=O)n3C)cc1`: the inhibition is 6.64%. Regarding `NC(=O)c1oc2ccccc2c1NC(=O)c1ccc(Cl)s1`, the inhibition is 14.6%. On to `Nc1nc(SCC(=O)Nc2ccc(F)cc2F)[nH]c(=O)c1NC(=O)c1ccc(Br)cc1`, for which the inhibition is -9.37%. As to `Cc1cc2nnc(SCC(=O)Nc3ccccc3)n2c2ccccc12`, the inhibition is 0.4%. As for `COc1cccc(NC(=O)Nc2nc3c(s2)C(=O)CC(C)(C)C3)c1`, the inhibition was 8.4%. The figure for `CCN(c1ncnc(N)c1[N+](=O)[O-])C1CCCCC1` is 5.41%.

With `COc1ccc(NC(=O)CSc2nnc3ccc(-c4ccncc4)nn23)cc1`, the inhibition is -9.39%.

With `O=C(CSc1nnc2[nH]c(=O)ccn12)Nc1ccc([N+](=O)[O-])cc1`, the inhibition is -13.1%. Consider `CN(CCC#N)c1ccc(C=C2C(=O)NC(=S)NC2=O)cc1`, for which the inhibition is 5.58%.

For `COC(=O)C1=C(C)NC(=O)NC1c1ccc(Cl)cc1` (stereo not given), the inhibition is 1.95%. On to `CC(C)CCSc1nc2c(c(=O)[nH]c(=O)n2C)n1CC(O)COc1ccc(Cl)cc1` (stereo not given), for which the inhibition is 21.4%.

In the case of `COc1cccc(N2CC(C)Cn3c2nc2c3c(=O)[nH]c(=O)n2C)c1` (stereo not given), the inhibition is 0.57%. For `CC1Cc2nc(SCc3ccccn3)n(-c3ccc(F)cc3)c(=O)c2S1` (stereo not given), the inhibition is 20%.

`Cc1cccc(-n2ccnc2SCC(=O)Nc2nc3ccccc3s2)c1C`: the inhibition is 4.43%. In the case of `CCOc1ccc(/C(O)=C2\C(=O)C(=O)N(CCCn3ccnc3)C2c2ccc(F)cc2)cc1Cl` (stereo not given), the inhibition was -17.6%. With `CSc1ccc2nc(Nc3ccc(F)cc3F)sc2c1`, the inhibition was 8.52%.

In the case of `C=CCOC(=O)C1=C(C)Nc2[nH]c(=O)[nH]c(=O)c2C1c1ccc(Cl)c(Cl)c1` (stereo not given), the inhibition was -6.17%. Take `Nc1nc(SCC(=O)N2CCCCCC2)[nH]c(=O)c1NC(=O)c1ccco1`: the inhibition is -18.5%. For the compound `O=C(Nc1nc(-c2ccc(Cl)cc2Cl)cs1)c1ccc2c(c1)OCCO2`, the inhibition was 0.34%. With `CC1=C(C(=O)Nc2ccc(Cl)cc2)C(c2ccccc2Cl)C(C#N)=C(SCC(N)=O)N1` (stereo not given) the figure was 71.6%; with `Cc1nc2sc(C(N)=O)c(N)c2c(-c2ccccc2)c1C(=O)Nc1ccccc1`, 1.79%. On to `CCOC(=O)c1cnc2ccc(OCC)cc2c1Nc1cccc(Cl)c1C`, for which the inhibition was -5.22%. With `COc1ccc(-n2c(=O)[nH]cc(C(=O)Nc3ccc4c(c3)OCO4)c2=O)cc1OC` the figure was 1.59%; with `Cc1ccccc1NC(=O)Cc1csc(NS(=O)(=O)c2ccc(Cl)cc2)n1`, -5.2%; with `Cc1ccnc(NC(=O)NC2CC(=O)N(c3ccc(F)cc3)C2)c1` (stereo not given), 11.3%. With `CCOC(=O)c1oc2ccccc2c1NC(=O)c1ccc(F)c(F)c1`, the inhibition was 3.18%. With `CC1CCc2c(sc(NC(=O)c3ccc4ccccc4c3)c2C#N)C1` (stereo not given), the inhibition is 1.23%.

For the compound `CCCCCCCNC(=O)c1c(N)n(/N=C/c2ccco2)c2nc3ccccc3nc12`, the inhibition was -9.39%. The figure for `O=C(O)COc1ccccc1/C=C1/SC(=S)N(NC(=O)c2ccco2)C1=O` is -1.98%; for `CNC(=O)c1c(NC(=O)CC2SC(=O)NC2=O)sc2c1CCCC2` (stereo not given) it is -3.54%; for `Cc1ccc(C(=O)Nc2cc(C)c3c(=O)oc4ccccc4c3n2)cc1[N+](=O)[O-]` it is -2.97%. For the compound `O=C(CN1N=NC2C(=O)N(c3ccc(Cl)cc3)C(=O)C21)Nc1ccccc1Cl` (stereo not given), the inhibition is 0.65%. Turning to `COc1ccc(NC(=O)C2=C(C)Nc3ncnn3C2c2ccc(C#N)cc2)cc1` (stereo not given), the inhibition is -1.94%. For `COc1ccc(/C(O)=C2\C(=O)C(=O)N(CCCn3ccnc3)C2c2cccc(F)c2)cc1Cl` (stereo not given), the inhibition was -11.8%. For the compound `O=C(CSc1nc2c(c(=O)n1-c1ccc(Cl)cc1)SCC2)Nc1ccc2c(c1)OCO2`, the inhibition is -11.7%. With `Cn1c(SCC(=O)N2CCOCC2)nnc1-c1c[nH]c2ccccc12` the figure was -12.7%; with `O=C(Nc1nnc(-c2ccc(F)cc2)s1)c1ccccc1`, 8.84%; with `CCN1CCN(c2nc(Nc3ccc(OC)cc3)c3nccnc3n2)CC1`, -0.8%.

`CCc1ccc(NC(=O)CSc2nc(-c3cccs3)nc3c2c(=O)n(C)c(=O)n3C)cc1`: the inhibition was -5.83%.

With `CCOc1ccc(C(=O)Nc2nnc(C34CC5CC(CC(C5)C3)C4)s2)cc1`, the inhibition was 9.95%. The figure for `COc1ccc(CCNC(=O)C(=O)NCC(c2ccco2)N2CCc3ccccc32)cc1` (stereo not given) is -2.72%.

Consider `CSc1ccc2nc(Nc3cc(C)ccc3C)sc2c1`, for which the inhibition was 13.8%. For the compound `COc1cc(CN2CCNC(=O)C2CC(=O)O)cc(OC)c1` (stereo not given), the inhibition is -0.59%.

Consider `COCCOC(=O)C1=C(C)NC(=O)NC1c1ccc(OC)cc1` (stereo not given), for which the inhibition is -0.33%.

Turning to `COC(=O)c1ccc(CSc2nnc3[nH]c(=O)c(C)c(C)n23)o1`, the inhibition was -3.33%.

The values above are taken from PubChem BioAssay AID2842 (Southern Research Institute, 2010).
